According to PubChem BioAssay (NCI):
The panel holds about 83,000 compounds, 20% with a hit somewhere; the sample as a whole holds those more often.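 Plates (96-well) were seeded with cells, treated with compound at one concentration, and incubated for 48 hours before percent growth was determined.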 Active and inactive are the calls of the source. The calls were made as follows: active = growth percent below 10; inactive = the rest.

These compounds were tested on M14 melanoma (assay: NCI-60 one-dose screen, 48 h (100 = growth as untreated, 0 = no growth, -100 = all killed)). Details: 10 µM unless noted.

Row | SMILES | growth
1 | COc1cc(C2CC(C3C(=O)N(C)C(=O)N(C)C3=O)=NN2C=O)cc(OC)c1OC (stereo unspecified) | 84% (inactive)
2 | C=C1CCC2C3(C)COC(c4ccccc4)OC3CCC2(C)C1C/C=C1/C(=O)OCC1OC(C)=O (stereo unspecified) | 89.4% (inactive)
3 | Clc1ccc(C2=NN(c3ccc(Cl)cc3)C(c3cccc(Nc4ccnc5cc(Cl)ccc45)c3)C2)cc1 (stereo unspecified) | 84.8% (inactive)
4 | CC(=O)N1N=C(c2ccc(Nc3nc(NCCO)nc(NCCO)n3)cc2)CC1c1ccc(Cl)cc1 (stereo unspecified) | 98.9% (inactive)
5 | O=C(c1ccccc1)c1ccc(Oc2ccc([N+](=O)[O-])cc2[N+](=O)[O-])cc1 | 53.8% (inactive)
6 | O=C(C(=O)N1CCOCC1)c1cn(CCCn2cc(C(=O)C(=O)N3CCOCC3)c3ccccc32)c2ccccc12 | 101% (inactive)
7 | CC(C)CC1NC(=O)C(CCCN)NC(=O)C(C(C)C)NC(=O)C2CCCN2C(=O)C(Cc2ccccc2)NC(=O)C(CC(C)C)NC(=O)C(CCCN)NC(=O)C(C(C)C)NC(=O)C2CCCN2C(=O)C(Cc2ccccc2)NC1=O (stereo unspecified) | -63.8% (active)
8 | Cc1csc(C#Cc2cncc(O)c2)n1 | 111% (inactive)
9 | COc1cc(/C=C/C(=O)C(C(=O)/C=C/c2ccc(OC(=O)CCNC34CC5CC(CC(C5)C3)C4)c(OC)c2)C(=O)CCNC23CC4CC(CC(C4)C2)C3)ccc1OC(=O)CCNC12CC3CC(CC(C3)C1)C2 (stereo unspecified) | -1.22% (active)
10 | C/C=C(/C(=C/C)c1ccc(O)cc1)c1ccc(O)cc1 | 15.4% (inactive)
11 | COc1cc(/C=C/C(=O)CC(=O)/C=C/c2ccc(OC(=O)CCNC34CC5CC(CC(C5)C3)C4)c(OC)c2)ccc1OC(=O)CCNC12CC3CC(CC(C3)C1)C2 | 16.5% (inactive)
